Screening data: PubChem BioAssay, several laboratories
NALP3 yeast inh = NALP3 inhibition in yeast | Yeast reconstituted NLRP3/ASC/caspase-1, beta-gal luminescence, 24 h | inhibition, % at 10 µM | hit rate 0.39% among 330,000 | AID 2825;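 active means inhibition of 50% or more; inactive means inhibition below 50%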
TIM10 inh = growth inhibitors of TIM10 yeast strain. S. cerevisiae TIM10 strain growth, BacTiter-Glo luminescence, 24 h. inhibition, % at 10 µM. hit rate 1.4% among 330,000;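 active means inhibition of 40% or more at the single tested concentration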;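 further: wild-type TIM10 isogenic control strain grown at permissive 25 °C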
tim23-1 inh = growth inhibitors of tim23-1 mutant yeast; S. cerevisiae tim23-1 growth, BacTiter-Glo luminescence, 24 h; inhibition, % at 20 µM; hit rate 1.3% among 330,000;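 active means growth inhibition of the mutant yeast at or above 50%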;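 further: temperature-sensitive mutant grown at 25 °C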
PfHsp90 yeast 2 = inhibits growth of yeast expressing Plasmodium falciparum Hsp90 | S. cerevisiae expressing PfHsp90, BacTiter-Glo ATP, 48 h; yeast lacking PDR1 and PDR3 efflux regulators | inhibition, % at 9.4 µM | AID 504621 | hit rate 0.32% among 310,000;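 active means every replicate shows inhibition above about 80%, whatever the replicate mean, limit read from the data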
tim10-1 inh = growth inhibitors of tim10-1 mutant yeast; S. cerevisiae tim10-1 ts strain growth, BacTiter-Glo, 24 h; inhibition, % at 20 µM; hit rate 2.2% among 330,000; AID 463190;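 active means inhibition of at least 40%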;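 further: mutant grown at 25 °C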
tim10-1 confirm = tim10-1 yeast growth inhibition, confirmed; shares compounds with tim10-1 inh; S. cerevisiae tim10-1 ts strain growth, BacTiter-Glo, 24 h; inhibition, % at 20 µM; hit rate 56% among 7,400; AID 463213;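 active means inhibition of yeast growth at or above a set limit in either of two repeat tests at 20 µM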;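 further: tim10-1 mutant grown at permissive 25 °C to find synthetic lethal compounds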
TIM10 conf = confirmation of TIM10 yeast growth inhibitors | shares compounds with TIM10 inh | S. cerevisiae tim10 strain growth, BacTiter-Glo luminescence, 24 h | inhibition, % at 10 µM | hit rate 63% among 4,600;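 active means inhibition of yeast growth at or above a set limit in either of two replicates at 10 µM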; further: this counterscreen used the strain with wild-type TIM10
Large screens that a line does not name were inactive (follow-up assays come after a bar, where shown). This is a sample that favours compounds with a hit; in the whole collection about 3.7% have one here.

Cc1ccc2c(c1)c1c(n2C)C(C(N)=O)CCC1 (centres undefined)	none (no result: PfHsp90 yeast 2)
O=C(Nc1cc2c(cc1Cl)-c1ccc([N+](=O)[O-])cc1C2=NO)C(F)(F)F	none (no result: NALP3 yeast inh, TIM10 inh, tim23-1 inh, tim10-1 inh)
CC(NCC1(N2CCOCC2)CCCCC1)C(=O)Nc1ccc(Cl)cc1Cl (centres undefined)	none
CN(C)c1ccc(/C=N/NC(=S)NCc2ccccc2)cc1	TIM10 inh 55, tim10-1 inh 43 (no result: PfHsp90 yeast 2) | tim10-1 confirm 32 | TIM10 conf 44
CC(=O)c1ccc(-c2ccccc2[C@H]2[C@H]3C=CC[C@@H](C)[C@@H]3C(=O)N2Cc2ccccc2)cc1	TIM10 inh 43, tim10-1 inh 45 (no result: PfHsp90 yeast 2) | tim10-1 confirm 30 | TIM10 conf inactive
O=C(CN1C(=O)COc2ccccc21)NCCCN1CCOCC1	none
O=C(COC(=O)c1ccc(OC(F)F)cc1)NCCC1=CCCCC1	none
O=C(O)[C@H](O)[C@@H](O)C(=O)O	none
COc1ccc(OC)c(NC(=O)C(C)OC(=O)c2cc3ccccc3[nH]2)c1 (centres undefined)	none (no result: NALP3 yeast inh, TIM10 inh, tim23-1 inh, tim10-1 inh)
COc1ccc(/C=C/C(=O)O/N=C(\N)c2ccccc2)cc1OC	none
CN(CC(=O)Nc1ccc(Cl)c(Cl)c1)C(=O)C12CC3CC(CC(C3)C1)C2	TIM10 inh 60, tim10-1 inh 45 | tim10-1 confirm inactive | TIM10 conf 53
O=S(=O)(c1cccc(-c2nc3ccccc3s2)c1)N1CCCC1	TIM10 inh 44.0, tim10-1 inh 48.4 | tim10-1 confirm 34.4 | TIM10 conf 41.8
Cc1ccc(C)c(-c2cc(C(=O)NC3CC3)c3ccccc3n2)c1	none
CCCc1cc(=O)oc2cc(OCC(=O)NCc3ccccn3)ccc12	none
CC(=O)c1sc(N/N=C2\CC3CCC2(C)C3(C)C)nc1C (centres undefined)	tim10-1 inh 43 | tim10-1 confirm inactive
Cc1ccc2cccc(NC(=S)NC(=O)c3ccn(C)n3)c2n1	TIM10 inh 47.9, tim10-1 inh 41.4 | tim10-1 confirm inactive | TIM10 conf 44.8
CCS(=O)(=O)NCc1ccc2[nH]c3c(c2c1)CCCC3	none (no result: PfHsp90 yeast 2)
CSc1ccc(S(=O)(=O)NCc2ccc(Cl)cc2Cl)cc1	TIM10 inh 46, tim10-1 inh 47 | tim10-1 confirm 39 | TIM10 conf 39
Cc1ccc2c(c1)c(N=O)c(O)n2Cc1ccc(Cl)cc1	tim10-1 inh 49 | tim10-1 confirm 36
Cc1cnc(NC(=O)c2ccc3c(c2)C(=O)N(Cc2cccnc2)C3=O)s1	none
COC(=O)Cc1c(O)ccn(CCc2ccc(S(N)(=O)=O)cc2)c1=O	none
COc1ccc(-c2csc(NC(=O)c3ccccc3OC)c2C(=O)O)cc1OC	none
O=Cc1cccc(OC(=O)c2ccc(Cl)cc2Cl)c1	TIM10 inh 45, tim10-1 inh 42 (no result: PfHsp90 yeast 2) | tim10-1 confirm inactive | TIM10 conf inactive
COc1cccc(-c2[nH]nc3c2C(c2ccc(C)o2)C(C#N)=C(N)O3)c1 (centres undefined)	TIM10 inh 52.4, tim10-1 inh 44.9 (no result: PfHsp90 yeast 2) | tim10-1 confirm inactive | TIM10 conf inactive
CNNCc1ccc(C(=O)NC(C)C)cc1	none
O=C1NC(Cc2ccc(O)cc2)c2nc3ccc(Cl)cc3c(=O)n2-c2ccc(Cl)cc21 (centres undefined)	none (no result: PfHsp90 yeast 2)
Cc1cccc(/C=C2\Oc3cc(OS(C)(=O)=O)ccc3C2=O)c1	TIM10 inh 43, tim10-1 inh 47 | tim10-1 confirm 37 | TIM10 conf inactive
O=C(CCl)N(c1ccc(Cl)cc1)c1c[nH]c2ccccc12	TIM10 inh 41, tim10-1 inh 44 | tim10-1 confirm 36 | TIM10 conf 28
COc1ccc(N2C(=O)CC(N(C)CCc3ccc(OC)c(OC)c3)C2=O)cc1 (centres undefined)	none
COc1ccc(-c2cc(C(=O)N3CCN(C(c4ccccc4)c4ccccc4)CC3)no2)cc1	TIM10 inh 69.3, tim10-1 inh 59.2 | tim10-1 confirm 62.6 | TIM10 conf 54.5
Cc1cc(C(=O)c2ccc(Cl)cc2)c(NC(=O)CCl)s1	none
COc1cc(C2=NOC(C(=O)N3CCCc4ccccc43)C2)cc(OC)c1OC (centres undefined)	tim10-1 inh 40 | tim10-1 confirm inactive
N/C(Cc1ccc(Cl)cc1Cl)=N\OC(=O)Cc1ccc(Cl)cc1	TIM10 inh 85, tim10-1 inh 62 | tim10-1 confirm 55 | TIM10 conf inactive
N#CC1(C#N)[C@@H](C(=O)C23CC4CC(CC(C4)C2)C3)C12CCOCC2	TIM10 inh 44, tim10-1 inh 57 | tim10-1 confirm 48 | TIM10 conf inactive
Cc1cc(/C=N/n2c(COc3ccccc3C)nc3ccccc3c2=O)c(O)c([N+](=O)[O-])c1	TIM10 inh 43.4, tim10-1 inh 40.7 | tim10-1 confirm inactive | TIM10 conf inactive
O=C(OCc1nnc(-c2ccccc2)o1)c1ccco1	tim10-1 inh 41 | tim10-1 confirm inactive
Cc1ccc(F)c([C@H]2[C@H]3C=CC[C@@H](C)[C@@H]3C(=O)N2Cc2ccccc2)c1	TIM10 inh 45, tim10-1 inh 50 | tim10-1 confirm inactive | TIM10 conf 35
COc1ccccc1CNCC(O)(c1ccc(Cl)cc1)c1ccc(Cl)cc1	TIM10 inh 52, tim10-1 inh 46 (no result: PfHsp90 yeast 2) | tim10-1 confirm inactive | TIM10 conf 44
NC(=S)N/N=C/c1ccc(-c2cc(Cl)cc(Cl)c2)o1	none
COc1ccccc1N1CCN(C(=O)c2cc3cc(F)ccc3[nH]2)CC1	none
O=C(NNC(=O)c1ccncc1)Nc1cc(Cl)ccc1Cl	none (no result: NALP3 yeast inh, TIM10 inh, tim23-1 inh, tim10-1 inh)
CCn1c(O)c(/C=C2\C=Nc3ccccc32)sc1=Nc1ccc(C)cc1	none
Cc1ccc2cccc(NC(=S)NC(=O)c3c(Br)cnn3C)c2n1	none
CCOC(=O)c1cnc[nH]c1=O	none (no result: NALP3 yeast inh, TIM10 inh, tim23-1 inh, tim10-1 inh)
N#CC1(C#N)CC(C=O)=C(N)C1(C#N)CC(=O)C12CC3CC(CC(C3)C1)C2 (centres undefined)	TIM10 inh 48, tim10-1 inh 40 | tim10-1 confirm 48 | TIM10 conf 40
CCOC(=O)N1CCN(C(=O)COC(=O)c2cc(C)ccc2C)CC1	none
Cc1ccc(N(CC(=O)Nc2cccc(C)c2)S(=O)(=O)c2cccc3nonc23)cc1	TIM10 inh 44, tim10-1 inh 42 | tim10-1 confirm 33 | TIM10 conf 39
CN(CC(=O)Nc1ccccc1C(F)(F)F)C(=O)Cc1ccc(S(=O)(=O)N2CCOCC2)s1	none
C=C(C)COc1ccc(-c2n[nH]c(C)c2-c2ccc(OC)c(OC)c2)c(O)c1	TIM10 inh 41, tim10-1 inh 44 | tim10-1 confirm 33 | TIM10 conf 38
CC(C)Cn1c2c(c(O)c(C(=O)Nc3nccs3)c1=O)CCCC2	TIM10 inh 55, tim10-1 inh 43 | tim10-1 confirm 39 | TIM10 conf inactive
